Laboratory results reported in PubChem BioAssay AID488922 (Johns Hopkins Ion Channel Center, 2010).
Hit rate of the full screen: of about 310,000 compounds, about 3,800 (1.2%) were called active.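 The calls were made as follows: active = ratio B-score over 3 SD below the library mean, with starting fluorescence within 5 SD of its mean; inactive = the rest, inconclusive results apart.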 This excerpt belongs to a sample that is enriched for actives.

Target: Potassium channel subfamily K member 9 (Homo sapiens) (UniProt Q9NPC2)
Sequence (Q9NPC2 whole entry, looked up): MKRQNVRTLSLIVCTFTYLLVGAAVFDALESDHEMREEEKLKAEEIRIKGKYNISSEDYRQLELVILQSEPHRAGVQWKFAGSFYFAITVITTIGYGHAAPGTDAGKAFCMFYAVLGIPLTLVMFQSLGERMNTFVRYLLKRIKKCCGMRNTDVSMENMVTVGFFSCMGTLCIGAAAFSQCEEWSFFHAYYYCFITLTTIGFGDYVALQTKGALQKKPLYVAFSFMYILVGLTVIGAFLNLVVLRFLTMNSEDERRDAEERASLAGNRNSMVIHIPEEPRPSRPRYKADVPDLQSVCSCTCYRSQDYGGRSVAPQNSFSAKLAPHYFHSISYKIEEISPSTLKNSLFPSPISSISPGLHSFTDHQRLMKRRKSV
Assay: blockers of human TASK-3 (KCNK9) channel – HEK293 cells, thallium flux, primary screen (AID 488922);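 as to B-score: negative B-score means less thallium flux so channel inhibition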
Details: HEK293 KCNK9, FluxOR thallium flux fluorescence, at 10 µM; active compounds read low

B-score, active:
COc1ccc(C(=O)N2CCc3cc(OC)c(OC)cc3C2c2cccc([N+](=O)[O-])c2)cc1 (stereo not drawn) -15.3
CCC(C)(C)n1nnnc1C(c1cccs1)N1CCN(c2nc3ccccc3s2)CC1 (stereo not drawn) -9.04
O=C(CSc1nc(-c2ccccc2)cs1)Nc1cccc([N+](=O)[O-])c1 -7.08
CSc1cccc(NC(=S)N(C(C)C)C(C)c2ccccn2)c1 (stereo not drawn) -17.5
O=C(/C=C/NNC(=O)c1cccc(Br)c1)c1ccccc1 -12.9
COc1ccccc1-c1n[nH]c2c1[C@H](C)CC[C@H]2C(C)C -6.66
CCOc1ccc(NC(=O)N(CCC(C)C)C(C)c2ccco2)cc1 (stereo not drawn) -7.13
O=C(Nc1ccccc1Cl)/C(Cl)=C(\Cl)S(=O)c1ccccc1 (stereo not drawn) -6.6
Cc1ccc(CN(N=Nc2nonc2N)c2nonc2N)c(C)c1 -10.2
CCC1CCCCN1C(=O)Nc1cccc(NC(=O)N2CCCCC2CC)c1 (stereo not drawn) -7.72
Cc1ccc(C2=Nc3c(ccc4ccccc34)C(c3ccncc3)=NN2)cc1 -10.7
COc1ccccc1NC(=O)CSc1nc2sc(C)c(C)c2c(=O)n1Cc1ccco1 -9.54
CCC/C=C(\CCC)C(NC(=O)Cc1ccccc1)c1ccc(C(=O)OC)cc1 (stereo not drawn) -13.9
COc1ccc(C2CC(c3cccs3)=Nc3ccccc3S2)cc1OC (stereo not drawn) -8.55
Cc1cccc2cc3c(N)c(C(=O)N4CCCc5ccccc54)sc3nc12 -6.79
COC(=O)c1cc(NC2c3ccccc3C(=O)N2c2ccc(Cl)cn2)cc(C(=O)OC)c1 (stereo not drawn) -8.59
COc1cccc(-c2nn(C)c3sc(C(=O)N4CCN(c5ccccc5)CC4)cc23)c1 -9.93
Clc1cccc(-c2nc3nc4ccccc4nc3n2Cc2ccco2)c1 -10.9
COc1ccc(OC)c(C(O)c2nc3ccccc3n2C)c1 (stereo not drawn) -7.74
CCCCCn1c(=O)c(C(=O)OCC)c(Cl)c2ccccc21 -8.35
CCOc1ccc(C2c3[nH]c4ccccc4c3CCN2Cc2cccn2-c2ncccn2)cc1 (stereo not drawn) -9.89

B-score, inactive:
COc1ccc(NC(=O)C(CC(C)C)NS(=O)(=O)c2ccc3c(c2)CCN3C(C)=O)cc1OC (stereo not drawn)
Cc1cc(CNCc2c(C(=O)N(C)Cc3ccccc3)nc3ccccn23)nn1C
COc1ccc(Cl)cc1NC(=O)CCN1CCOCC1
CCCC1=Nc2cc(C(=O)NCCN3CCCC3)ccc2Sc2ccccc21
C=CCn1c(SCC(=O)c2c(N)n(C)c(=O)n(C)c2=O)nc2sc(CC)cc2c1=O
CC1=C(C(=O)OC(C)(C)C)C(c2ccc(Br)cc2)NC(=O)N1CCCC(=O)O (stereo not drawn)
Cc1ccc(Cn2cc(C(=O)NN)c(=O)c3ccc(F)cc32)cc1
COc1ccccc1-n1ccnc(SCC(=O)NC2CCCCC2)c1=O
COc1ccc(NC(=O)NN2CCN(C)CC2)c(OC)c1
CC(Sc1nc(-c2ccccc2)cc(C(F)(F)F)n1)C(=O)Nc1ccc2c(c1)OCO2 (stereo not drawn)
COc1ccc(C2(CNC(=O)C(c3ccccc3)c3ccccc3)CCOCC2)cc1OC
CCOC(=O)c1c(NC(=O)CNC2CCCc3ccccc32)sc(C(N)=O)c1C (stereo not drawn)
O=C(CCC1CCCC1)N=C1SC2CS(=O)(=O)CC2N1Cc1ccccc1 (stereo not drawn)
Cc1nc(-c2ccc(F)cc2)c(CC(=O)Nc2cc(S(=O)(=O)N3CCCCC3)ccc2C)s1
CCc1ccccc1NC(=O)CCOc1ccccc1
Cc1ccc(C(=O)NC2CCN(C(=O)Nc3ccc(F)cc3)CC2)cc1
CC(C)Cn1c(N)c(C(=O)COC(=O)CN2C(=O)C3CC=CCC3C2=O)c(=O)n(C)c1=O (stereo not drawn)
Cc1ccccc1C(=O)Nc1ccccc1NC(=O)c1ccccc1C
Cc1ccc(S(=O)(=O)c2c(COC(=O)c3cccc(Cl)c3)c(-c3ccccc3)nn2C)cc1
Cc1ccc(C)c(NC(=O)CSc2nnc(Cc3cccn3C)n2-c2ccc(F)cc2)c1
COc1cccc(CC2(CO)CCCN(Cc3ccc(OC(F)F)cc3)C2)c1 (stereo not drawn)
O=C(COC(=O)c1ncc(Cl)c(Cl)c1Cl)NC1CCS(=O)(=O)C1 (stereo not drawn)
O=C(CN1C(=O)S/C(=C\c2ccccc2F)C1=O)NCCCn1ccnc1
Cc1ccccc1-n1cc(CNC(=O)CC2C(=O)NCCN2C/C=C/c2ccccc2)cn1 (stereo not drawn)
Clc1ccc(-c2ncc3ccccn23)c(Cl)c1
COc1ccc2cc(CCl)c(Cl)nc2c1
CN(C)S(=O)(=O)c1cccc(NC(=O)Cc2ccsc2)c1
CCCCC(CC)CNC(=O)C(=O)C1C(=O)Nc2ccccc21 (stereo not drawn)
COc1ccc(C(=O)N(Cc2ccc(N(C)C)cc2)C2CCS(=O)(=O)C2)cc1 (stereo not drawn)
CCCCCCCC(=O)NC(Nc1ccccc1OC)C(Cl)(Cl)Cl (stereo not drawn)
Cc1ccnc(SCCn2c(N(C)Cc3ccccc3)nc3c2c(=O)n(C)c(=O)n3C)n1
COc1cc(NC(=S)NCc2ccc(S(N)(=O)=O)cc2)cc(OC)c1
Cc1n[nH]c(=O)c2c1nnn2Cc1ccc(F)cc1
CCn1c(C(O)c2cc(OC)ccc2OC)nc2ccccc21 (stereo not drawn)
COC(=O)CCCC1=CC2=C(c3ccccc3)C(=O)C(C)(OC(=O)C3CCCC3)C(=O)C2=CN1c1ccc(OC)cc1 (stereo not drawn)
COc1ccccc1N1CCN(Cc2cc(OC)c3c(c2)OCO3)CC1
CCOC(=O)C(=Cc1ccccc1OC)C(=O)OCC
COc1ccc2[nH]c(C)c(CCN(Cc3cccs3)C(=S)Nc3ccccc3OC)c2c1
O=C(CN1CCCCCC1)Nc1ccc(S(=O)(=O)N2CCCCC2)cc1
CC(/C=N/NC(=O)c1ccncc1)=C\c1ccco1
Cc1c(C(=O)N2CCCc3ccccc32)oc2ccccc12
COc1ccc(CNS(=O)(=O)c2ccc(NC(=O)N3CCCCC3)cc2)cc1
CC1(C)CC(=O)C=C(N2CCCC2)C1
COc1cccc(C(O)c2nc3ccccc3n2C)c1 (stereo not drawn)
CCn1c(COc2cccc(OC)c2)nnc1SCC(=O)N1CCOCC1
O=C(Nc1c2c(nc3ccccc13)CCCC2)c1ccccc1Br
CCCc1nc2ccccc2c(=O)n1/N=C/c1ccc(O)c(O)c1
CCNC(=S)N(CCc1c(C)[nH]c2ccc(C)cc12)Cc1ccco1
CCOC(=O)c1ccc(NC(=O)Cc2cccs2)cc1
O=C(CN1CCN(Cc2ccccc2)CC1)Nc1ccc(F)c(F)c1
CCOc1ccc2c(c1)C(c1ccc(C)cc1)=NNC(c1ccc(C)cc1)=N2
Cn1cc(CCC(=O)NCc2ccc3c(c2)OCO3)c2ccccc21
C=C(C)CSc1nc(N)c2c3c(sc2n1)CCC3
Cc1ccccc1NC(=O)CNc1ccccc1N1CCCCC1
CCN(CC(=O)NCC(=O)Nc1cccc(C)c1C)Cc1ccccc1
NC(=O)C1=C[C@@H](c2csc3ccccc23)C[C@@H](OCc2ccc(CO)cc2)O1
CCn1c(=O)n(CC)c2cc(N3CCCC3)c(NC(=O)c3ccccc3Br)cc21
O=C(CN(c1ccccc1)S(=O)(=O)c1ccc(Cl)cc1)Nc1ccccc1C(=O)N1CCCC1
c1ccc(C2c3[nH]c4ccccc4c3CCN2Cc2cccn2-c2cccnc2)nc1 (stereo not drawn)
COc1cc(C(=O)NCC2(c3ccccc3)CCCC2)ccc1OC(C)C
CCOc1ccc(-n2c(SCC(=O)NC3CCS(=O)(=O)C3)nnc2-c2cccnc2)cc1 (stereo not drawn)
CC1(C)C2CC[C@]3(C)C(CC=C4[C@@H]5C[C@@](C)(CO)CC[C@]5(C(=O)O)CC[C@]43C)[C@@]2(C)CC[C@@H]1O (stereo partly drawn)
Cc1nonc1NC(=O)c1oc2ccccc2c1C
COc1ccc(S(=O)(=O)NCCc2c[nH]c3ccccc23)cc1OC
Cc1cc([N+](=O)[O-])ccc1NC1CCCC1
CCOC(=O)C(NS(=O)(=O)c1ccc(C)cc1)(C(F)(F)F)P(=O)(OCC(C)C)OCC(C)C (stereo not drawn)
Cc1c(CCC(=O)O)c(=O)oc2c(C)c(OCc3ccccc3Cl)ccc12
COc1ccc(C2CC(c3cccs3)=NN2C(=O)CSc2nnc(N)s2)cc1OC (stereo not drawn)
Cc1ccc(C)c(OCCC(=O)OCC(=O)c2ccc3c(c2)NC(=O)CO3)c1
CCC1Nc2ncnc(N3CCN(c4ccccc4)CC3)c2N(Cc2ccc(Cl)cc2)C1=O (stereo not drawn)
COc1ccccc1C(=O)NCc1nnc(SC(C)C(=O)Nc2nccs2)n1C (stereo not drawn)
CCN(C(=O)c1ccc(Br)cc1)c1ccccc1
CN(CC(=O)Nc1ccc(F)cc1)CC(=O)Nc1ccc(Cl)c(S(=O)(=O)N2CCOCC2)c1
CN(C)c1ccc(NC(=O)c2ccncc2)c2ccccc12
COc1ccc(/C=N/OCc2ccccc2C#N)c(OC)c1
COc1ccc(Br)cc1CN(C)CC(=O)Nc1cc(Cl)cc(Cl)c1
Cc1nn(C)c(C)c1C(C)NC(=O)c1ccc(OC2CCN(Cc3ccccn3)CC2)cc1 (stereo not drawn)
c1ccc(C2CNCc3c2ccc2ccccc32)cc1 (stereo not drawn)
Cc1ccc(CSCC(=O)N(C)CC(=O)Nc2ccc(C)cc2)cc1
O=C(CCc1n[nH]c(=O)[nH]c1=O)N/N=C/c1ccc(Br)o1
CC(=O)Nc1ccc(NC(=O)CN2C(=O)COc3ccc(S(=O)(=O)N4CCCCC4)cc32)cc1
COc1ccc(/C=N/NC(=O)c2ccccc2)cc1OS(=O)(=O)c1ccccc1
COc1ccc(C2CC(c3cccs3)=NN2C(=O)CCC(=O)O)cc1OC (stereo not drawn)
O=C(NCc1ccccn1)Nc1ccc(Cl)cc1
Cc1ccc(C(C[N+](=O)[O-])c2c(C)cc3ccccn23)cc1 (stereo not drawn)
CCOC(=O)c1ccc(S(=O)(=O)N(CCO)Cc2cc3cc(OC)c(OC)cc3[nH]c2=O)cc1
O=C(Cn1nnc(N2CCCCC2)n1)c1ccc(Cl)c(Cl)c1
